Source: PubChem BioAssay AID1159580 (chemical genetic matrix, 2015)
Several values for one entry are separate records, joined by “and”; a condition that tells them apart may be missing. Equal entries are not always repeated. The campaign covered roughly 5,500 compounds. About 2,000 (36%) were called active. Not shown: some 18% with an inconclusive outcome. Rule as the data show it: active = normalized growth mostly below about 0.91 (no sharp cut-off); inconclusive = no clear call, values can overlap the other calls; inactive = mostly above about 0.92. The list shows a part of the results.

Test: chemical genetic growth profiling, strain panel (AID 1159580);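 also: tested at 20 µM; growth read once vehicle control cultures reached saturation at 30 °C; 1 = growth at the plate median or of vehicle wells; lower values mean less growth of the strain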
Conditions: S. cerevisiae deletion strains, growth OD

Measured: normalized growth

CCn1cc(C(=O)O)c(=O)c2cc3c(cc21)OCO3
inactive: locus YAL013W, strain DEP1, hits give low values 1.01 | locus YAL021C, strain ccr4, hits give low values 0.967 | locus YAL026C, strain drs2, hits give low values 0.982 | locus YAL030W, strain snc1, hits give low values 0.977 | locus YAL040C, strain CLN3, hits give low values 0.97 | locus YBL061C, strain skt5, hits give low values 0.977 | locus YBR009C, strain hhf1, hits give low values 0.977 | locus YBR021W, strain FUR4, hits give low values 1.01 | locus YBR023C, strain chs3, hits give low values 0.957 | locus YBR171W, strain sec66, hits give low values 0.962 | locus YBR229C, strain ROT2, hits give low values 1.01 | locus YBR231C, strain swc5, hits give low values 0.979 | locus YBR279W, strain paf1, hits give low values 0.977 | locus YCL011C, strain gbp2, hits give low values 0.974 | locus YCL016C, strain dcc1, hits give low values 0.988 | locus YCL029C, strain bik1, hits give low values 0.997 | locus YCL061C, strain MRC1 (second series), hits give low values 0.991 | locus YCL061C, strain MRC1, hits give low values 0.971 | locus YCL069W, strain vba3, hits give low values 0.98 | locus YCR088W, strain abp1, hits give low values 0.981 | locus YDL005C, strain med2, hits give low values 0.971 | locus YDL035C, strain GPR1, hits give low values 1.02 | locus YDL040C, strain nat1, hits give low values 0.985 | locus YDL074C, strain BRE1, hits give low values 1.06 | locus YDL101C, strain DUN1, hits give low values 1.02 | locus YDL134C, strain PPH21, hits give low values 1 | locus YDL185W, strain tfp1, hits give low values 0.999 | locus YDL192W, strain arf1, hits give low values 0.99 | locus YDR001C, strain nth1, hits give low values 0.979 | locus YDR069C, strain doa4, hits give low values 0.989 | locus YDR101C, strain arx1, hits give low values 0.993 | locus YDR137W, strain rgp1, hits give low values 0.857 | locus YDR150W, strain NUM1, hits give low values 0.99 | locus YDR159W, strain sac3, hits give low values 0.996 | locus YDR162C, strain NBP2, hits give low values 1.01 | locus YDR195W, strain ref2 0.983 | locus YDR297W, strain sur2, hits give low values 0.98 | locus YDR318W, strain mcm21, hits give low values 1 | locus YDR334W, strain swr1, hits give low values 0.955 | locus YDR335W, strain msn5, hits give low values 0.984 | locus YDR363W, strain ESC2, hits give low values 0.973 | locus YDR388W, hits give low values 0.99 | locus YDR392W, strain spt3, hits give low values 0.914 | locus YDR502C, strain sam2, hits give low values 1.01 | locus YEL003W, strain gim4, hits give low values 1 | locus YEL037C, strain rad23, hits give low values 0.975 | locus YEL061C, strain CIN8 (second series), hits give low values 0.98 | locus YEL061C, strain CIN8, hits give low values 1.01 | locus YER002W, strain NOP16, hits give low values 0.967 | locus YER015W, strain faa2, hits give low values 0.983 | locus YER016W, strain bim1, hits give low values 0.993 | locus YER110C, hits give low values 0.991 | locus YER111C, strain swi4, hits give low values 0.972 | locus YER155C, strain BEM2 (second series), hits give low values 0.979 | locus YER155C, strain BEM2, hits give low values 1.01 | locus YER167W, strain BCK2, hits give low values 1.01 | locus YFR010W, strain ubp6, hits give low values 0.97 | locus YGL078C, strain dbp3, hits give low values 0.99 | locus YGL086W, strain mad1, hits give low values 1.01 | locus YGL167C, strain pmr1, hits give low values 0.976 | locus YGL173C, strain kem1, hits give low values 0.974 | locus YGL227W, strain vid30, hits give low values 0.978 | locus YGL240W, strain doc1, hits give low values 0.988 | locus YGL248W, strain PDE1, hits give low values 1.02 | locus YGL253W, strain hxk2, hits give low values 0.991 | locus YGR135W, strain pre9, hits give low values 0.99 | locus YGR229C, strain SMI1, hits give low values 1.02 | locus YGR252W, strain gcn5, hits give low values 1 | locus YHR013C, strain ard1, hits give low values 0.959 | locus YHR027C, strain rpn1, hits give low values 0.971 | locus YHR030C, strain SLT2, hits give low values 1.01 and 1.07 | locus YHR079C, strain IRE1 (second series), hits give low values 0.992 | locus YHR079C, strain IRE1, hits give low values 1.11 | locus YHR094C, strain hxt1, hits give low values 0.987 | locus YHR129C, strain ARP1, hits give low values 1.01 | locus YHR142W, strain chs7, hits give low values 0.933 | locus YHR200W, strain rpn10, hits give low values 1 | locus YIL066C, strain RNR3, hits give low values 1.02 | locus YIL073C, strain SPO22, hits give low values 0.987 | locus YIL125W, strain kgd1, hits give low values 0.995 | locus YIR030C, strain dcg1, hits give low values 0.999 | locus YJL092W, strain hpr5, hits give low values 0.981 | locus YJL095W, strain BCK1 (second series), hits give low values 0.983 | locus YJL095W, strain BCK1, hits give low values 1.03 and 1.04 | locus YJL115W, strain asf1, hits give low values 0.974 | locus YJL129C, strain trk1, hits give low values 0.974 | locus YJL134W, strain LCB3, hits give low values 1.01 | locus YJL154C, strain vps35, hits give low values 0.969 | locus YJL164C, strain tpk1, hits give low values 0.997 | locus YJL166W, strain qcr8, hits give low values 0.969 | locus YJL168C, strain set2, hits give low values 0.997 | locus YJL187C, strain SWE1 (second series), hits give low values 1.03 | locus YJL187C, strain SWE1, hits give low values 0.975 | locus YJR043C, strain POL32, hits give low values 1.02
